Assay [1] concerns the target D(1A) dopamine receptor (Homo sapiens) (UniProt P21728). As to the kind of experiment: HTS Assay for Allosteric Agonists of the Human D1 Dopamine Receptor: Primary Screen for Agonists (AID 488981). Further: 0% is about no effect. The method, boiled down:
(§1)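 Tetracycline-induced HEK293 T-REx cells force-coupled to calcium signalling were incubated overnight at 30 C and dye-loaded at room temperature. Calcium flux over 180 s after compound addition flagged agonists; a further 180 s read after EC20 dopamine flagged potentiators.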

Assay [2] shares this target. The experiment in a line: HTS Assay for Allosteric Agonists of the Human D1 Dopamine Receptor: Primary Screen for Potentiators (AID 488982). Further: 0% is about no effect. The method, boiled down: as §1
For assay [3] the target is unchanged. The experiment in a line: HTS Assay for Allosteric Agonists of the Human D1 Dopamine Receptor: Primary Screen for Antagonists (AID 488983).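 Further: calcium flux response to an EC80 dopamine challenge measured with no-wash dye; on the % scale 0 is the no-effect control and ±100 the full control effect; nearly all actives have a fitted effect of over 65% in size.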 The essentials: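 Screening of inducible HEK293 T-REx D1 cells: compound first, EC80 dopamine 180 s later, each phase read kinetically for calcium over 180 s.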
The nature of assay [4]: Validation screen for small molecules that induce genotoxicity in human embryonic kidney (HEK293T) cells expressing luciferase-tagged ELG1 (AID 493106). Further: potency means the concentration at half of the fitted maximal effect. The method, boiled down: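 Reporter-gene quantitative HTS in HEK293T cells carrying luciferase-tagged ELG1, whose level climbs under genotoxic stress. Compound exposure lasts 16 hr at 37 °C before luciferase detection.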

Assay [5] addresses ATPase family AAA domain-containing protein 5 (Homo sapiens) (UniProt Q96QE3). The experiment in a line: Validation screen for small molecules that inhibit ELG1-dependent DNA repair in human embryonic kidney (HEK293T) cells expressing luciferase-tagged ELG1 (AID 493107). Further: nearly all actives have a fitted effect of over 70% in size. Further: potency means the concentration at half of the fitted maximal effect. The method, boiled down: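 Quantitative HTS in HEK293T cells carrying luciferase-tagged ELG1, stimulated with 5-fluorouridine alongside compound for 16 hr. Loss of luciferase signal marks inhibition of ELG1 response.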

The target in assay [6] is Thyrotropin-releasing hormone receptor (Homo sapiens) (UniProt P34981). The experiment in a line: qHTS for Small Molecule Agonists and Allosteric Enhancers of Human TRH Receptor: Validation Screen for Agonists (AID 493127;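 active means calcium activation more than 3 SD above the typical response in the agonist read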;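 further: intracellular calcium rise by fluo-8 fluorescence before TRH EC20 addition; 0% is about no effect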). The conditions noted are these: TRH receptor agonist cell assay; at 2 µM; stronger effect = higher value. The essentials:
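Gq-coupled calcium mobilization in TRHR cells after compound addition, monitored kinetically with fluo-8 dye on an FDSS reader.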
(Quantitative high-throughput screening tests each substance at several concentrations.)

Assay [7] is described as follows: Nrf2 qHTS screen for inhibitors: Validation (AID 493153; active means well fitted inhibition curve with a large enough effect in the main read-out, with a control signal flat, not every such curve was filed as active). The following applies: Potency: luciferase luminescence; viability change: measured here: cytotoxicity max response. The essentials:
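Dose-response validation uses reporter A549 cells with firefly luciferase under an antioxidant response element. Compounds stay on cells 18-24 h at 37°C, and luminescence indicates Nrf2-driven transcription.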

Assay [8] in a line: qHTS for Inhibitors of Cell Surface uPA Generation: Validation Assay (AID 493164).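 Further: RAW 264.7 macrophage cells exposed to compound for 18 h; 0% is about no effect.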 The method, boiled down: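 RAW 264.7, 4000 cells/well, o/n plating; cpd 7-pt 1:5 dilution 2.45 nM–38.3 uM final; 18 h, 37 C/5% CO2; ATP-Lite, 5 s luminescence exposure.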
Assay [9] addresses ATP-dependent 6-phosphofructokinase (Trypanosoma brucei brucei) (UniProt O15648). As to the kind of experiment: qHTS Assay to Find Inhibitors of T. brucei phosphofructokinase: hit validation (AID 492961).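 Further: luminescence reports ADP formed as PFK phosphorylates fructose-6-phosphate with ATP; series mostly up to about 51 µM; on the % scale 0 is the no-effect control and ±100 the full control effect.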 The essentials: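 Reaction: 0.1 M triethanolamine pH 8.0, 5 mM MgCl2, F6P 0.5 mM, ATP 0.1 mM, PFK 1.25 nM, 45 min RT. Read-out: ADP-Glo luminescence. Analysis: concentration-response fits, classed by r2 and efficacy.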

Molecules are shown by their SMILES. Records with an inconclusive call do not appear. Activity calls are given as the source filed them. Unless noted, the call rests on the fitted dose curve; in most records, active means well fitted curve in the direction sought with a large enough effect; inconclusive means small, poorly fitted or top-dose-only effect, or another doubt; inactive means no such curve, though single readings can be large; an effect the other way counts as inactive or inconclusive.

Sequence of ATPase family AAA domain-containing protein 5 (Homo sapiens) (Q96QE3 whole entry, looked up, the tested form may be a part): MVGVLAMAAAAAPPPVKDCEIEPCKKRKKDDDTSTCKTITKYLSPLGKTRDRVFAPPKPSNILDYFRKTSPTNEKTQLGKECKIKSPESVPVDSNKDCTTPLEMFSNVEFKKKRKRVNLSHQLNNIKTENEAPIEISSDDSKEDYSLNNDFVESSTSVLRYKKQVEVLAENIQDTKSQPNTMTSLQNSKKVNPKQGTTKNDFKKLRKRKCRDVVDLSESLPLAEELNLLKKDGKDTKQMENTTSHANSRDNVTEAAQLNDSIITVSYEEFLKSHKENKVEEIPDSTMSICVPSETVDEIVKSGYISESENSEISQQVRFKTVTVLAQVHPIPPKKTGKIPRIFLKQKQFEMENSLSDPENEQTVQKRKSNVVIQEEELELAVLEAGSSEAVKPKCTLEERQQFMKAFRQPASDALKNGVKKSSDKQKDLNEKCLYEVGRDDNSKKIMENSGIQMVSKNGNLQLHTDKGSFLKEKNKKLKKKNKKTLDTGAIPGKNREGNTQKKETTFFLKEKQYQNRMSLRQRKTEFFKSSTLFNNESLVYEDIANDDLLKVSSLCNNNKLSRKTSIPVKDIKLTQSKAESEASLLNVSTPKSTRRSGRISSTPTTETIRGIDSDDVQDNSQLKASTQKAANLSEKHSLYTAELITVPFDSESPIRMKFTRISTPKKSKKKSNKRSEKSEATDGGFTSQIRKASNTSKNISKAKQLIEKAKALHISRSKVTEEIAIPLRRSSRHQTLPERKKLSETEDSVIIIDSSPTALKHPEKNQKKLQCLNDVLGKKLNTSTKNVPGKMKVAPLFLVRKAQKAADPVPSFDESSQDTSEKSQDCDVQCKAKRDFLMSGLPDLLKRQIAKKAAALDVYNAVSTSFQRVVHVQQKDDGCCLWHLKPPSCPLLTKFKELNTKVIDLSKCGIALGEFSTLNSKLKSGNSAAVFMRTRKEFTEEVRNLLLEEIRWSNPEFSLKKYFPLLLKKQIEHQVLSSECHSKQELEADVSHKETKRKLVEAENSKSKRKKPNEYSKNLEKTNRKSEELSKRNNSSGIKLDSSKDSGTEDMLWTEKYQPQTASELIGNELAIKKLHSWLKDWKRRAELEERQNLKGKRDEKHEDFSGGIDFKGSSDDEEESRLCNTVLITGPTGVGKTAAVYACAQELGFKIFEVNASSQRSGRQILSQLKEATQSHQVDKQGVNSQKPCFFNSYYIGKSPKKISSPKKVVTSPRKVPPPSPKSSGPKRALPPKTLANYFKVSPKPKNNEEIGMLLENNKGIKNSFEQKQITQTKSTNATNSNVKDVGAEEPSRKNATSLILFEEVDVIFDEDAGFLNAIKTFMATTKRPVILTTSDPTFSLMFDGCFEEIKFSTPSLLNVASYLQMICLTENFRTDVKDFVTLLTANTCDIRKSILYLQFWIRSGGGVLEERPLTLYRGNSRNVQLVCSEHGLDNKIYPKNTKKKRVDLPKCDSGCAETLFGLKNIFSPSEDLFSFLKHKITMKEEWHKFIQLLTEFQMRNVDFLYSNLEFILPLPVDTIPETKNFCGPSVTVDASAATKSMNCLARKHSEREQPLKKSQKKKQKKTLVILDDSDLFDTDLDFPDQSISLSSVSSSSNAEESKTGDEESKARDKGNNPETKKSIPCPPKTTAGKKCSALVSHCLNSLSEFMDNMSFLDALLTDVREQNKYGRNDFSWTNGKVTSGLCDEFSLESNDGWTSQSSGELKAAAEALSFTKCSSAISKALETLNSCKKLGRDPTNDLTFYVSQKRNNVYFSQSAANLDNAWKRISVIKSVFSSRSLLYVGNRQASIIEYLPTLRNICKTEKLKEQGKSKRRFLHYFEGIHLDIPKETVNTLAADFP
Sequence of Thyrotropin-releasing hormone receptor (Homo sapiens) (P34981 whole entry, looked up): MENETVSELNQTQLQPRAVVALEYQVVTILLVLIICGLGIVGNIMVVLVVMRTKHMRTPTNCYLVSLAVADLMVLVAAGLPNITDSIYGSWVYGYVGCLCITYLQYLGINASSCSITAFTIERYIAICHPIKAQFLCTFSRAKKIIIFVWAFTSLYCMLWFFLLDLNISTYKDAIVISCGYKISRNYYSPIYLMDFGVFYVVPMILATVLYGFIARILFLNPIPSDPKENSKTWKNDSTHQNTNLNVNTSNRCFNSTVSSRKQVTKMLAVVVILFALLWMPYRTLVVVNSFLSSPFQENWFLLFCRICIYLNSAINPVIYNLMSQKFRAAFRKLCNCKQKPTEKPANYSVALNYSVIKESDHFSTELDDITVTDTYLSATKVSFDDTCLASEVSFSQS
Sequence of D(1A) dopamine receptor (Homo sapiens) (P21728 whole entry, looked up): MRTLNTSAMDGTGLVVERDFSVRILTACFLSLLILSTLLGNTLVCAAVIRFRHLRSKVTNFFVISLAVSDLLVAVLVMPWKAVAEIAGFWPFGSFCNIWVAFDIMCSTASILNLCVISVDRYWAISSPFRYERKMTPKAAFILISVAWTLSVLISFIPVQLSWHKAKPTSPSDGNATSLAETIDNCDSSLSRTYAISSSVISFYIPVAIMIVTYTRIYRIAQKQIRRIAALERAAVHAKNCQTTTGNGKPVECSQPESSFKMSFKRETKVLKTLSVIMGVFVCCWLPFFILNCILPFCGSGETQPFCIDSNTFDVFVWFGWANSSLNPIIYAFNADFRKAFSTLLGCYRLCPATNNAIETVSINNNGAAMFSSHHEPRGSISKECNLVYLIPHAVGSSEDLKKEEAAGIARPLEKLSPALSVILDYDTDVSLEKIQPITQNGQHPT
Sequence of ATP-dependent 6-phosphofructokinase (Trypanosoma brucei brucei) (O15648 whole entry, looked up): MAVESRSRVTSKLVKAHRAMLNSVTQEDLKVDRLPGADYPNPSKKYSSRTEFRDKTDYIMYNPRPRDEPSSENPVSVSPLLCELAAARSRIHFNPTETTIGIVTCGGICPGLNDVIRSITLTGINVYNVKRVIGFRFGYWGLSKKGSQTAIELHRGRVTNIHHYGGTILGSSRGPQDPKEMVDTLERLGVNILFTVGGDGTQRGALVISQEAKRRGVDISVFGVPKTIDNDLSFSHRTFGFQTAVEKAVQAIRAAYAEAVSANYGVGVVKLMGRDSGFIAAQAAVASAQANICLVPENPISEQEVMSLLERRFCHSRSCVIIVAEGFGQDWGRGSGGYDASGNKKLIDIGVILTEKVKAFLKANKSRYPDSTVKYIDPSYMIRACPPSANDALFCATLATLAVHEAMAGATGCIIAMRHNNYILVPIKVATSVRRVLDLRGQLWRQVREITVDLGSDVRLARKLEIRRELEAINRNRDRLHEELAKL

For `C=CCN1CC[C@]23c4c5ccc(O)c4O[C@H]2/C(=N/NC(=O)c2ccccc2)CC[C@@]3(O)[C@H]1C5`, the Potency result in assay [1], in [2], in assay [3], in assay [4], in assay [5] and in assay [7] was “inactive” throughout. Moreover, the activation in assay [6] is 1.44% (inactive). Moreover, the viability change in [7] stood at 7.77%. The result in assay [8] was inactive.
Consider `CCCN(CCC)C1Cc2cc(OC)c(OC)cc2C1`, for which the Potency entry in assay [1], in assay [2], in assay [3], in [4], in assay [5] and in assay [7] was “inactive” each time. Also, in assay [6], the activation was -2.94% (inactive). Besides, in [7], the viability change stood at 11.4%. Besides, the result in assay [8] was inactive.
`COc1ccc(OC)c(C(O)C(C)N)c1` (configuration not stated): the Potency result in assay [1], in assay [2], in assay [3], in assay [9], in assay [4] and in assay [5] was “inactive” in each case. Also, the Potency entry in assay [7] is “inactive”. In addition, the activation in assay [6] was 1.12% (inactive). The viability change in assay [7] is -6.5%. In addition, the compound was classed as inactive in assay [8].
As to `CP(=O)(O)C1=CCNCC1`, the Potency entry in assay [1], in assay [2], in assay [3], in assay [4], in [5] and in assay [7] was “inactive” throughout. Further, in [6], the activation was 0.188% (inactive). Further, the viability change in [7] is -3.56%. In addition, the outcome in [8] was inactive.
In the case of `N[C@@]1(C(=O)O)CC[C@@H](C(=O)O)C1`, the Potency result in [1], in assay [2], in [3], in assay [4], in [5] and in assay [7] was “inactive” throughout. Further, in assay [6], the activation is -0.25% (inactive). Besides, the viability change in assay [7] amounted to 4.39%. The compound was called inactive in assay [8].
Regarding `C#CCN[C@H](C)Cc1ccccc1`, the Potency entry in [1], in assay [2], in [3], in assay [4] and in assay [5] was “inactive” in each case. In [6], the activation was 1.31% (inactive). In assay [8], the compound was classed as inactive.
As to `CC1(C(=O)O)C2CCC(O2)C1(C)C(=O)O` (configuration not stated), the Potency result in assay [1], in assay [2] and in [3] was “inactive” each time. In addition, the Potency in assay [4] was 3.66 µM (active); in assay [5], 7.3 µM (active). For the same compound, the activation in [6] was 0.438% (inactive).
Regarding `COc1ccc2c(c1)C13CCCCC1C(C2)N(C)CC3` (configuration not stated), the Potency result in assay [1], in assay [2], in [3], in assay [4], in [5] and in assay [7] was “inactive” in each case. Besides, in assay [6], the activation was 1.06% (inactive). The viability change in assay [7] came out at 4.34%. Also, the call in assay [8] was inactive.
As to `CN1C2CCC1CC(OC(c1ccccc1)c1ccccc1N)C2` (configuration not stated), the Potency entry in assay [1], in assay [2], in assay [3], in assay [4], in assay [5] and in [7] was “inactive” throughout. For the same compound, the activation in assay [6] was 1.44% (inactive). The viability change in assay [7] was -4.19%. Further, the result in [8] was inactive.

For the origin of these results see PubChem BioAssay (NCATS).
